From PubChem
ELG1 DNA repair: qHTS screen for small molecules that inhibit ELG1-dependent DNA repair in human embryonic kidney (HEK293T) cells expressing luciferase-tagged ELG1 | HEK293T ELG1-luciferase reporter, luminescence, 16 h; DNA damage induced by 5-fluorouridine | Potency, µM (titrated, usually from 46.1 µM), for the others: top-dose activity change, negative = inhibition, hits mostly inhibitors | 330,000 compounds, 2.3% hits; note: potency is the fitted concentration of half-maximal effect; nearly all actives have a fitted effect of over 55% in size
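Step one: seed 2,000 cells per well. Step two: pin-transfer compound or DMSO alongside 5-fluorouridine. Step three: incubate 16 hr, 37 °C, 5% CO2. Step four: add ONE-Glo, wait 30 min, read luminescence.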
TSHR antag: Antagonists of the Thyroid Stimulating Hormone Receptor: HTS campaign. Thyrotropin receptor (Homo sapiens), P16473. TSHR-expressing cells, TSH-stimulated cAMP HTRF, 2 h; stronger effect = lower value. activity change, negative = inhibition, % at 11.5 µM. 330,000 compounds, 0.2% hits. AID 504810, 2011;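 active = activity change below a set negative limit, meaning inhibition stronger than a set level, cut at about -70% in these data; inconclusive = activity change between two set negative limits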
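Antagonism was scored as loss of TSH-driven cAMP in TSHR cells, stimulated with 4nM TSH (EC80) for 2 hours at 37 deg C and detected by homogeneous HTRF competition immunoassay.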
B2AR arrestin: qHTS assay of beta-arrestin-biased ligands of beta2-adrenergic receptor | Beta-2 adrenergic receptor (Homo sapiens), P07550 | Potency, µM (top dose mostly 46.1 µM), for the others: at the top dose activation, actives largely listed as activators | 330,000 compounds, 0.02% hits | beta-arrestin recruitment to beta2AR, cell-based reporter | AID 492947, 2010;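 note: potency is the fitted concentration of half-maximal effect; 0% = DMSO controls and full agonism = EC100 isoproterenol or metaproterenol; nearly all actives have a fitted effect of over 65% in size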
RORgamma inh: qHTS for inhibitors of ROR gamma transcriptional activity. 310,000 compounds, 5.4% hits. Nuclear receptor ROR-gamma (Mus musculus), P51450. Potency, µM (titrated, usually from 53.6 µM), without a hit: at the top dose activity change, negative = inhibition, usual class: inhibitors. Drosophila S2 Gal4-RORgamma UAS-luciferase reporter, 20 h. AID 2551, 2010; note: potency is the fitted concentration of half-maximal effect; nearly all actives have a fitted effect of over 60% in size
Target sequence (P51450 whole entry, looked up, the tested form may be a part): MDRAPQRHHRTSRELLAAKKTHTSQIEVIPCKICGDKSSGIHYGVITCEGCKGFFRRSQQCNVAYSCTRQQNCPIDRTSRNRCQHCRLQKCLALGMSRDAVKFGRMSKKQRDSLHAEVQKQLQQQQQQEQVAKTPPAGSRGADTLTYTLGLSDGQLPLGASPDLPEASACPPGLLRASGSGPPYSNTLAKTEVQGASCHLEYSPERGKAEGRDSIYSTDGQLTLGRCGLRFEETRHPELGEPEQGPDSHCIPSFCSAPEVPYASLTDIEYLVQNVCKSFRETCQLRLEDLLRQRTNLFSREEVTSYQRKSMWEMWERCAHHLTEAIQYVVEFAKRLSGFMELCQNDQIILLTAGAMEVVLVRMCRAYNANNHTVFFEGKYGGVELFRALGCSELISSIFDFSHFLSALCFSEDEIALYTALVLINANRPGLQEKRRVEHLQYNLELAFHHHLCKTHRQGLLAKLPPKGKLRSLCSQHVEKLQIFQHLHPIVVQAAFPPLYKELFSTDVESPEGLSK
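Luminescence from a UAS-regulated Photinus luciferase reporter in stably transfected Drosophila Schneider cells is measured; decreased signal marks ROR gamma inhibition. Fusion expression is induced by 700 uM copper sulfate for 20 hr.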
Gal4-VP16 FLuc: VP16 counterscreen qHTS for inhibitors of ROR gamma transcriptional activity | Drosophila S2 Gal4-VP16 UAS-luciferase, luminescence, 20 h | Potency, µM (top dose mostly 53.6 µM), inactives show at the top dose activity, negative = inhibition, hits mostly inhibitors | 310,000 compounds, 3.5% hits;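 note: Gal4-VP16 expression switched on by copper sulfate through the metallothionein promoter; potency is the fitted concentration of half-maximal effect; nearly all actives have a fitted effect of over 50% in size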
Active calls of the source: *; ? = inconclusive; . = no result given; [ ] = remark or other dose. Most compounds without a hit are left out; they make up all but 7.5% or so of the library. Unless noted, calls come from the whole dose curve; as a rule, active = well fitted curve in the direction sought with a large enough effect; inconclusive = small, poorly fitted or top-dose-only effect, or another doubt; inactive = no such curve, though single readings can be large; an effect the other way counts as inactive or inconclusive. Unless noted, % is set by controls: 0 for no effect and ±100 for the full control effect.

SMILES | ELG1 DNA repair | TSHR antag | B2AR arrestin | RORgamma inh | Gal4-VP16 FLuc
CCc1nnc(N/N=C\c2ccc(OC(C)=O)c(OC)c2)n1N | -13.1% | 2.9 | -0.8% | ? | ?
O=C/C(=C\Nc1ccc(S(=O)(=O)CCO)cc1)c1nc2cc(Cl)ccc2o1 | -17.5% | -10.8 | -1.0% | 8.91µM* | -15.1%
NNc1ccc2c(C(F)(F)F)cc(C(F)(F)F)nc2n1 | 7.7% | 16.2 | 0.2% | 12.6µM* | 1.2%
CCOc1ccc(-c2nnc(-c3cccs3)o2)cc1 | ? | 13.7 | 0.4% | 11.2µM* | ?
CCCNC(=O)c1ccc(CN2CCc3ccccc3C2)cc1 | -13.1% | 0.7 | -0.9% | 6.5% | -5.5%
C/C(=N\NC1=NCCN1)c1ccccc1 | -1.8% | -4.1 | -0.8% | 17.9% | -4.9%
O=S(=O)(c1ccccc1)N1CCC2(CC1)CN(Cc1ccccc1)C2 | . | . | . | 2.8% | -13.3%
S=C(Nc1ccccc1)c1nc2ccccc2s1 | ? | 16.4 | 0.1% | 1.12µM* | 0.708µM*
Cc1noc(C)c1C(=O)N1CCC[C@@]2(CCN(C(=O)Nc3cccc(C#N)c3)C2)C1 | . | . | . | 27.2% | -1.4%
COc1ccc(-n2cnnc2SCC(=O)Nc2cc(C(C)(C)C)nn2-c2ccccc2)cc1 | 20.6µM* | 8.8 | 0.2% | -2.3% | 2.8%
COc1ccc(CNc2nc(-c3cccc(NS(C)(=O)=O)c3)nc3ccccc23)c(OC)c1 | . | . | . | 15.5% | -4.0%
CCc1cc2c3c([nH]c2cc1S(=O)(=O)N1CCC2(CC1)OCCO2)CCCC3=O | -4.4% | -4.1 | 0.6% | 23.5% | -10.2%
COc1cc(OC)cc(C(=O)NC(=S)Nc2nnn(C)n2)c1 | 15.3% | -2.0 | 0.3% | ? | 25.1µM*
O=C1CC(c2ccc3c(c2)OCCO3)Oc2ccc([N+](=O)[O-])cc21 (centres undefined) | ? | -15.9 | -0.3% | 11.2µM* | 12.6µM*
CCc1nnc(N/N=C/c2cc(Br)c(O)cc2O)n1N | -15.8% | -14.3 | -1.1% | 10µM* | 11.2µM*
CCN(CC)S(=O)(=O)c1ccc(N2CCOCC2)c(NC(=O)Cc2ccc(Cl)cc2)c1 | ? | -7.2 | -0.6% | ? | -8.4%
C[C@H](NC(=O)c1nc[nH]c1C(=O)N[C@@H](CCCCNC(=O)OC(C)(C)C)C(=O)OC(C)(C)C)C(=O)OCc1ccccc1 | -4.7% | -13.8 | 3.0% | -20.2% | ?
COc1ccc(C(=O)NCCNc2ncc(C(F)(F)F)cc2Cl)cc1[N+](=O)[O-] | -1.4% | -10.4 | 0.1% | 0.3% | 4.0%
CCN(C(=O)C1CCCN(c2ncnc3c2nc2n3CCCCC2)C1)c1cccc(Cl)c1 (centres undefined) | 20.6µM* | 18.1 | 0.2% | ? | 4.6%
Cc1cccc(C)c1Nc1oc(-c2ccccc2)nc1-c1ccccc1 | . | . | . | -0.9% | -4.0%
COc1ccccc1CNC(=S)NCc1ccc(F)cc1 | -4.8% | -9.8 | 0.4% | 7.08µM* | 7.94µM*
COC(=O)Cc1ccc(NC(=O)c2ccccc2Br)cc1 | ? | 2.0 | 0.0% | -14.8% | -5.9%
COc1cc(C(=O)Oc2ccc3c(OC)c4ccoc4nc3c2OC)cc(OC)c1OC | . | . | . | 0.5% | 3.4%
O/N=C(\c1ccc(Cl)cc1Cl)c1ncc(C(F)(F)F)cc1Cl | 0.9% | -9.8 | 0.2% | 11.2µM* | 25.1µM*
N#CCSc1nc2cc(C(=O)N3CCC(C(N)=O)CC3)ccc2c2nc3ccccc3n12 | 20.6µM* | -6.3 | 0.3% | -20.4% | -5.2%
SMILES | ELG1 DNA repair | TSHR antag | B2AR arrestin | RORgamma inh | Gal4-VP16 FLuc
CCOc1c(Cl)cc(/C=N/NC(N)=S)cc1OC | 1.1% | 3.4 | -0.2% | 7.08µM* | 15.8µM*
CN1C(C(=O)Nc2ccccn2)C(=O)c2sc(Cl)cc2S1(=O)=O (centres undefined) | . | . | . | 1.1%[10 µM] | -5.0%
O=C(O)c1cccc(NC(=O)c2cc(NC(=O)c3ccccc3)cc(NC(=O)c3ccccc3)c2)c1 | 17.8% | 22.6 | 0.1% | 31.3% | -8.5%
Cc1cc(Cl)cc(Cl)c1OCCN1CCCC1 | -11.0% | -0.5 | -0.2% | -6.1% | -1.6%
CS(=O)c1ccc(-c2nc(-c3ccc(F)cc3)c(-c3ccncc3)[nH]2)cc1 (centres undefined) | . | . | . | 7.0% | -2.3%
COc1ccccc1C(=O)Nc1ccc(Br)cc1C | ? | -15.7 | -0.8% | -7.3% | -17.7%
S=C(NCCc1ccc(Cl)cc1)NC1CC1 | 23.1% | 7.8 | 3.1% | 2.51µM* | 8.91µM*
O=C1Cc2cc(NS(=O)(=O)c3cc(F)ccc3F)cc3c2N1CCC3 | ? | -3.9 | 0.0% | . | .
CCCCCCCCCCCC(=O)[O][Sn]([CH2]CCC)([CH2]CCC)[O]C(=O)CCCCCCCCCCC | . | . | . | 9.2%[10 µM] | -11.2%
COc1cc(/C=N/O)ccc1OCc1ccccc1Cl | ? | -2.6 | 0.0% | 1µM* | 5.01µM*
COc1ccc2cc1Oc1ccc(cc1)CC1c3c(cc(OC)c4c3Oc3cc5c(cc3O4)CCNC5C2)CCN1C (centres undefined) | ? | 6.4 | -0.4% | 4.47µM* | 7.08µM*
CCC1=NN(C(=O)CCc2ccccc2)C(O)(C(F)(F)F)C1 (centres undefined) | 1.0% | 11.6 | -0.1% | 12.6µM* | ?
CCN(C(=O)c1cc(S(=O)(=O)N2CCCCC2)c[nH]1)c1ccc(OC)cc1 | ? | -2.1 | -0.8% | -2.3% | 3.4%
N#CC(C#N)=c1ccc2c(c1)N1C3=C(CCCC3)CC3CCCCC31N=2 (centres undefined) | -10.8% | -9.2 | -0.2% | -10.5% | 0.0%
COc1cc(C(=S)N2CCOCC2)ccc1OC(=O)c1ccc([N+](=O)[O-])cc1[N+](=O)[O-] | -13.5% | -24.1 | 0.3% | ? | 12.6µM*
COC(=O)c1sc(NC(=S)NC(=O)c2cc(OC)c(OC)c(OC)c2)nc1C | -4.4% | -9.7 | -0.3% | 10µM* | -20.9%
CC(C)(C)[C@@H]1C=C(C(=O)Nc2ccccc2)O[C@H](OCc2ccc(CO)cc2)C1 | 7.3µM* | 10.1 | -0.1% | -31.8% | -28.9%
O=C(NCc1nc(-c2ccc(Cl)cc2)no1)c1ccc2c(c1)OCO2 | -4.7% | -11.2 | -0.5% | 2.5% | -0.1%
COc1cc2c(cc1O)CCN[C@@]21CS[C@H]2c3c(OC(C)=O)c(C)c4c(c3C(COC1=O)N1C2C2c3c(cc(C)c(OC)c3O)CC([C@@H]1O)N2C)OCO4 (some centres undefined) | . | . | . | 0.141µM* | 0.447µM*
